Measurements published in paper PMC4336329 (PLoS ONE, 2015).
Out of some 310,000 compounds screened, about 14,000 (4.5%) showed an effect of 50% or more. Effects have a minus sign here. Only a selection was taken, and strong results are over-represented in it overall.

Molecular target: human ether-à-go-go-related gene (hERG) potassium channel (human, UniProt Q12809)
Assay: primary screen, population patch clamp on CHO cells stably expressing hERG; higher = less effect of the substance
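Also: peak tail current of the secondary pulse compared with the same well before compound.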

human ether-à-go-go-related gene (hERG) potassium channel, sequence (Q12809 whole entry, looked up): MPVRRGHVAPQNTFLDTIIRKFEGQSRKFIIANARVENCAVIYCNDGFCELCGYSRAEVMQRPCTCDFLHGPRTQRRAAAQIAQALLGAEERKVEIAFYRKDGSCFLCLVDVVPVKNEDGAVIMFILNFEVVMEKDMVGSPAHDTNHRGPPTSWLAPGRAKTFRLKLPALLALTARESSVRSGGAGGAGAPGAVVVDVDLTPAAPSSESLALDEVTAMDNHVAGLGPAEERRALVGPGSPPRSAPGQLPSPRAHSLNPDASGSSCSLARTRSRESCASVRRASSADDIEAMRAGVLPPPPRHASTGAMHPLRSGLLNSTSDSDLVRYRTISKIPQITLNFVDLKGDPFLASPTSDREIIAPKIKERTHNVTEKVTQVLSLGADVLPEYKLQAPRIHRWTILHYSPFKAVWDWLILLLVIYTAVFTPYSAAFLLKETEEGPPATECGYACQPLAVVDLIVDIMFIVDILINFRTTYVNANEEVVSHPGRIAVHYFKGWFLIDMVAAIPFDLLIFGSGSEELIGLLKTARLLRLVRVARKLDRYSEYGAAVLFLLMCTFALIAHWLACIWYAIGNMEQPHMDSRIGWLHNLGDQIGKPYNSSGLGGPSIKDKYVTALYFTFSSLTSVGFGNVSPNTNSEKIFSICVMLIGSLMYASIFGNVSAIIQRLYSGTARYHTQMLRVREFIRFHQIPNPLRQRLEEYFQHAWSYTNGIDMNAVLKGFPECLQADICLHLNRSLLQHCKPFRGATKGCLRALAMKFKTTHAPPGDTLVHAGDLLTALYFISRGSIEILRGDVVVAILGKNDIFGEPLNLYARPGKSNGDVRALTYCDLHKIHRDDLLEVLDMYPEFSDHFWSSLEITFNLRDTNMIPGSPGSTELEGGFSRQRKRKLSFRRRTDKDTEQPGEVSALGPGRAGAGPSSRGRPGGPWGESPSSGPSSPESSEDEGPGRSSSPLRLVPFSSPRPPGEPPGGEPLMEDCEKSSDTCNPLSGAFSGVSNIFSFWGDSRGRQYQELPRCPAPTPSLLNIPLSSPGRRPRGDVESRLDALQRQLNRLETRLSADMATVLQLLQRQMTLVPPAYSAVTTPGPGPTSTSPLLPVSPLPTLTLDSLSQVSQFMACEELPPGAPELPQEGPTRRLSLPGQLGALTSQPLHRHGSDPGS

| SMILES | hERG current change (%, negative = inhibition) at 10uM |
| --- | --- |
| O=c1cc(CN2CCOCC2)c2ccc(O)c(O)c2o1 | 10.1% |
| COc1cc(-c2[nH]ncc2CN2CCSCC2)cc(OC)c1OC | -9.26% |
| COc1cc2c(C(=O)N3CCN(c4cccc(Cl)c4)CC3)cn(CC(C)C)c(=O)c2cc1OC | -63.6% |
| CCOC(=O)C1CCCN(C(=O)c2cc(-c3ccc(F)cc3)nc3ccccc23)C1 (stereo not drawn) | -33.8% |
| O=C(c1ccc(F)cc1)N1CCC(N2CCOCC2)CC1 | -5.45% |
| CC(C)Cn1c(N)c(C(=O)CSc2nnnn2C)c(=O)n(C)c1=O | 4.91% |
| Cc1ccc(NC(=O)C2CCCN(S(=O)(=O)c3c(C)noc3/C=C/N(C)C)C2)cc1F (stereo not drawn) | -1.44% |
| COC(=O)c1ccc2c(c1)S(=O)(=O)NC(=NCCCN1CCOCC1)S2.Cl | -1% |
| CCN(CC)CCNC(=O)CNC(=S)N(CCCN1CCOCC1)Cc1cccs1 | 15.7% |
| Cn1c(CCN2CCCC2)nc2cc(NS(=O)(=O)c3ccc(Cl)cc3)ccc21 | -84% |
| CCOc1ccccc1NC(=O)CSc1nnnn1Cc1ccccc1 | -40.5% |
| Cc1nc([N+](=O)[O-])cn1Cc1cccc2ccccc12 | 10.2% |
| O=C(c1cc(F)ccc1F)C1CCCN(Cc2cccc(Cl)c2)C1 (stereo not drawn) | 4.01% |
| Clc1ccc(C(c2ccccc2)N2CCN(c3ccccn3)CC2)cc1 (stereo not drawn) | -5.64% |
| Cc1c(CNCCC2=CCCCC2)c(C(=O)O)c(C)n1Cc1ccccc1 | -13.3% |
| COc1ccc(Cl)cc1NC(=O)COc1cccc(-n2cnnn2)c1 | 10.3% |
| COc1cccc(-n2cc(CNCc3cn(C)nc3-c3ccccc3F)cn2)c1 | -19.3% |
| CC(C)=CCN1CCN(Cc2nc(-c3ccccc3)cs2)CC1CCO (stereo not drawn) | -60.4% |
| CC(C)(C)c1ccc(C(CC(=O)O)NC(=O)C23CC4CC(CC(C4)C2)C3)cc1 (stereo not drawn) | 17.7% |
| OCCN1CCN(Cc2cc(Br)cc(Br)c2O)CC1 | -60.8% |
| O=S(=O)(c1ccccc1)c1nc(-c2cccs2)oc1NCc1cccnc1 | -50.5% |

| SMILES | hERG current change (%, negative = inhibition) at 10uM |
| --- | --- |
| CN1CCN(C(=O)CCn2c(=O)c3cccn3c3cccnc32)CC1 | 8.62% |
| CCC(C)[C@H](NC(=O)Nc1ccc(S(N)(=O)=O)cc1)C(=O)OC (stereo partly drawn) | 13.1% |
| Clc1ccc(-n2ncc3c(NCc4cccnc4)ncnc32)cc1Cl | 14.6% |
| Cc1noc(C)c1CSCC(=O)N(CCC(C)C)c1c(N)n(Cc2ccccc2)c(=O)[nH]c1=O | 21.4% |
| CCOc1ccc(CN(C)C(=O)CNC(=O)c2ccc(Br)o2)cc1OC | -2.55% |
| CCOC(=O)c1c(-c2ccccc2)nc2ccc(Cl)cn12 | 30% |
| O=C(c1ccco1)N1CCN(Cc2nc(-c3cccs3)no2)CC1 | -38.1% |
| CC(C)(C)[C@H]1CCC(=O)N([C@H](CSc2ccc(Br)cc2)Cc2ccccc2)CC1 | 4.84% |
| COc1ccc(C(=O)N2CCN(c3ccc(C(C)=O)cc3F)CC2)cc1S(=O)(=O)NC1CC1 | -37.5% |
| Cc1cccc(S(=O)(=O)N2CCN(Cc3ccc4c(c3)OCO4)CC2)c1 | -35.2% |
| Cc1ccc(C2/C(=C(/O)c3ccccc3)C(=O)C(=O)N2CCN2CCOCC2)o1 (stereo not drawn) | -2.22% |
| CCCc1cc(N2CCCC(C(=O)Nc3cc(Cl)ccc3OC)C2)n2ncnc2n1 (stereo not drawn) | -70.8% |
| CC(C)OC(=O)c1c2c(n3ccccc13)C(=O)c1ccccc1C2=O | 5.73% |
| CCCC1=Nc2cc(C(=O)NCCN3CCOCC3)ccc2Sc2ccc(C)cc21 | -34.3% |
| Cl.Fc1ccccc1C(c1nnnn1Cc1ccc2c(c1)OCO2)N1CCN(Cc2ccco2)CC1 (stereo not drawn) | -56.4% |
| CC(C)C(NC(=O)CSCc1ccc([N+](=O)[O-])cc1)C(C)C | -40.2% |
| CCCCOc1ccc(C)cc1CN(CCO)CCO.Cl | 1.6% |
| CCCOc1ccc(C(=O)NNC(=O)c2cccc(S(=O)(=O)N3CCN(C(C)=O)CC3)c2)cc1OC | -13.8% |
| O=S(=O)(CCc1nc2ccccc2o1)c1ccc(Cl)c(Cl)c1 | 13.4% |
| CC(=O)Nc1cccc(C(=O)Nc2ccccc2N2CCOCC2)c1 | -0.962% |
| O=C(NCC(=O)N1CCCCCC1)c1ccc(Br)cc1 | -7.84% |
